# Assay results reported in PubChem BioAssay (Tox21).
# Values joined by “and” are separate entries in the source; they are usually repeats but may differ in a detail not shown here. Equal values may be shown once. Results filed as inconclusive are left out. A call without a number means that no potency is given here. Active and inactive are the calls of the source. Unless noted, calls come from the whole dose curve; as a rule, active = well fitted curve in the direction sought with a large enough effect in the repeat runs; inconclusive = weak or mixed curves; inactive = no such curve, though single readings can be large; an effect the other way counts as inactive or inconclusive.
# Experiments:
# [1] = qHTS assay for small molecules that induce genotoxicity in human embryonic kidney cells expressing luciferase-tagged ATAD5 (AID 651632); note: nearly all actives have a fitted effect of over 15% in size
# Procedure, shortened: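 Luminescent reporter readout, HEK293T ATAD5-luc line: 16 hr drug exposure (37C, 5% CO2) followed by Amplite, 30 min RT.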
# [2] = qHTS assay for small molecule agonists of the p53 signaling pathway - cell viability (AID 651633; calls by dose curve;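 note: p53RE-bla HCT reporter cells with a stable beta-lactamase p53 reporter; series mostly up to about 83 µM; nearly all actives have a fitted effect of over 30% in size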)
# Procedure, shortened: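 Viability counter-read: CellTiter-Glo luminescence (30 min, room temperature) in the same p53RE-bla plates. These plates had been exposed to compounds for 16 h at 37 C.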
# [3] = qHTS assay for small molecules that induce genotoxicity in human embryonic kidney cells expressing luciferase-tagged ATAD5 - cell viability (AID 651634; calls by dose curve; note: nearly all actives have a fitted effect of over 25% in size; note: potency is the fitted concentration of half-maximal effect)
# Procedure, shortened: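 Viability read: CellTiter-Fluor fluorescence, 30 min at 37C. Cells: HEK293T, luciferase-tagged ATAD5. Exposure: 15.5 hr, 37C, 5% CO2, compound or DMSO vehicle.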
# [4] = qHTS assay for small molecule disruptors of the mitochondrial membrane potential - cell viability (AID 720634; calls by dose curve; note: nearly all actives have a fitted effect of over 20% in size; note: potency is the fitted concentration of half-maximal effect)
# Procedure, shortened: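 HepG2, 1 hr compound, 37 C. ATP luminescence via CellTiter-Glo, 30 min RT, same well as m-MPI.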
# [5] = qHTS assay for small molecule disruptors of the mitochondrial membrane potential (AID 720635); note: potency is the fitted concentration of half-maximal effect
# Procedure, shortened: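 Mitochondrial membrane potential tracked with Mito-MPS dye, red aggregates (ex 540/em 590 nm) against green monomers (ex 490/em 535 nm). Compound treatment 1 hr at 37C, dye 30 min in HepG2.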
# [6] = qHTS assay to test for compound auto fluorescence at 590 nm (red) in HepG2 cells (AID 720674)
# Procedure, shortened: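 Red autofluorescence (Ex/Em 540/590 nm, Rose Bengal sodium equivalents) was measured in HepG2 cells, 2,000 per well in MEM plus 10% FBS, plated overnight at 37 C. Readings were taken 1 hr after adding 23 nL compound or DMSO, at 37 C and 5% CO2.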
# [7] = qHTS assay to test for compound auto fluorescence at 535 nm (green) in HepG2 cells (AID 720675)
# [8] = qHTS assay to test for compound auto fluorescence at 460 nm (blue) in HEK293 cells (AID 720678)
# Procedure, shortened: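 Auto fluorescence in the blue band was quantified as triamterene equivalency. HEK293 cells were seeded at 2,000/well, dosed after a 4-5 hr attachment, and kept overnight at 37C before the 405/460 nm reading.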
# [9] = qHTS assay to test for compound auto fluorescence at 590 nm (red) in HEK293 cells (AID 720679)
# Procedure, shortened: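 Autofluorescence equivalency to Rose Bengal sodium, 540/590nm, in HEK293 cells exposed overnight to 23 nL compound per well.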
# [10] = qHTS assay to test for compound auto fluorescence at 535 nm (green) in HEK293 cells (AID 720680)
# [11] = qHTS assay to test for compound auto fluorescence at 460 nm (blue) in HEK293 cell free culture (AID 720681)
# Procedure, shortened: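 Blue fluorescence (Ex 405/Em 460 nm, triamterene-equivalent) was read immediately after pin transfer of compound or DMSO into medium (DMEM, 10% FBS) without cells.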
# [12] = qHTS assay to test for compound auto fluorescence at 535 nm (green) in HEK293 cell free culture (AID 720682)
# Procedure, shortened: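 Each library compound, or DMSO control, is added by pintool to medium alone, comprising DMEM and 10% FBS. Emission at 535 nm following 485 nm excitation is quantified against fluorescein.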
# [13] = qHTS assay to test for compound auto fluorescence at 590 nm (red) in HEK293 cell free culture (AID 720683)
# Procedure, shortened: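 Red-channel autofluorescence of compounds in culture medium (DMEM, 10% FBS), no cells, measured at 540/590 nm. Rose Bengal sodium is the reference fluorophore for equivalence.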
# [14] = qHTS assay to test for compound auto fluorescence at 590 nm (red) in HepG2 cell free culture (AID 720684)
# Procedure, shortened: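 Plate contents were MEM with 10% FBS plus test compound or DMSO, no cells. Fluorescence was recorded with 540 nm excitation and 590 nm emission.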
# [15] = qHTS assay to test for compound auto fluorescence at 460 nm (blue) in HepG2 cell free culture (AID 720685)
# Procedure, shortened: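 Compound (23 nL) or DMSO pinned into cell-free MEM with 10% FBS; blue fluorescence read at 405/460 nm excitation/emission, expressed as auto-fluorescence equivalency to triamterene.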
# [16] = qHTS assay to test for compound auto fluorescence at 535 nm (green) in HepG2 cell free culture (AID 720686)
# [17] = qHTS assay to test for compound auto fluorescence at 460 nm (blue) in HepG2 cells (AID 720687)
# Procedure, shortened: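 Blue-channel autofluorescence (Ex/Em 405/460 nm, triamterene-equivalent) was measured after 1 hr compound exposure at 37 C, 5% CO2. Cells were HepG2, plated overnight at 37 C in MEM plus 10% FBS.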
# [18] = qHTS assay for small molecule agonists of the p53 signaling pathway (AID 651631; calls by dose curve; note: nearly all actives have a fitted effect of over 15% in size)
# Procedure, shortened: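 Beta-lactamase reporter activity under p53 response elements was quantified in HCT-116 cells by FRET fluorescence, following 16 h incubation with test compounds at 37 °C and 2 h substrate development at room temperature.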
# [19] = target: Glucocorticoid receptor (Homo sapiens) (UniProt P04150); experiment: qHTS assay to identify small molecule agonists of the glucocorticoid receptor (GR) signaling pathway (AID 720691; active = well fitted activation curve with a large enough effect in the signal ratio in the repeat runs, not every such curve was filed as active; the % refers to the signal ratio)
# Procedure, shortened: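 qHTS in GR-bla HeLa cells: 4 h settling at 37 C/5% CO2, 18 h compound incubation at 37 C, 2 h LiveBLAzer B/G FRET substrate at room temperature, fluorescence intensity measured.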
# [20] = target: Glucocorticoid receptor (Homo sapiens) (UniProt P04150); experiment: qHTS assay to identify small molecule antagonists of the glucocorticoid receptor (GR) signaling pathway (AID 720692; active = well fitted inhibition curve with a large enough effect in the signal ratio in the repeat runs, not every such curve was filed as active; the % refers to the signal ratio)
# Procedure, shortened: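 Inhibition of glucocorticoid signalling is measured in HeLa cells with a GRE-controlled beta-lactamase reporter; cells are co-treated with compound and 5 nM dexamethasone (final) for 18 h before FRET substrate readout.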
# Glucocorticoid receptor (Homo sapiens), sequence (P04150 whole entry, looked up): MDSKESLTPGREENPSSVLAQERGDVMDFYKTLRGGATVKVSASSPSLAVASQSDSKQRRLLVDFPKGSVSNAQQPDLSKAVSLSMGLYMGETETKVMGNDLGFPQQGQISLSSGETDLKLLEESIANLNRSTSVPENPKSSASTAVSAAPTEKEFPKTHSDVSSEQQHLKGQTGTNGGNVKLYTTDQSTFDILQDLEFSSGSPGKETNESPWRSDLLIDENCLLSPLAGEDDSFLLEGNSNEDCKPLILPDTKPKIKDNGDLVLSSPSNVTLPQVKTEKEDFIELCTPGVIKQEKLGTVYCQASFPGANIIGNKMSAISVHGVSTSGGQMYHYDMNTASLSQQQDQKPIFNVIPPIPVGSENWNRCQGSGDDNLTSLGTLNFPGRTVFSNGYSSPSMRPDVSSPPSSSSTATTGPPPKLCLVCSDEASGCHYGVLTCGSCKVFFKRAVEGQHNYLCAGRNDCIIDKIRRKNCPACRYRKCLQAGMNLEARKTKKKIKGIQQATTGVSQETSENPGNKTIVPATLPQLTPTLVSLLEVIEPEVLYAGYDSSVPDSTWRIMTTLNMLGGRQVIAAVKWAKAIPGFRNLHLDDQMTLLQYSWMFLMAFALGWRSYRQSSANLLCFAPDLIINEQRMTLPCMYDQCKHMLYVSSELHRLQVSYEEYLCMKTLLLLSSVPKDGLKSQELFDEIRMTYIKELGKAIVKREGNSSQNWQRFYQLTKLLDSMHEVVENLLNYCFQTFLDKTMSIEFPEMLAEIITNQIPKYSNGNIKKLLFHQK
Compound,Potency [1],Potency [2],Potency [3],Potency [4],Potency [5],outcome [6],outcome [7],Potency [8],outcome [9],outcome [10],Potency [11],outcome [12],outcome [13],outcome [14],Potency [15],outcome [16],Potency [17],Potency [18],outcome [19],Potency [20]
Nc1ncn[nH]1,inactive,inactive,inactive,inactive,inactive,inactive,inactive,inactive,inactive,inactive,inactive,inactive,inactive,inactive,inactive,inactive,inactive,,,
NN=C(N)N,inactive,inactive,inactive,inactive,inactive,inactive,inactive,inactive,inactive,inactive,inactive,inactive,inactive,inactive,inactive,inactive,inactive,,,
Cc1ccc([N+](=O)[O-])cc1,inactive,inactive,inactive,inactive,inactive,inactive,,inactive,inactive,inactive,inactive,inactive,inactive,inactive,inactive,inactive,inactive,inactive,,
CCOP(=S)(OCC)SCSC(C)(C)C,inactive,inactive,inactive,inactive,,inactive,inactive,inactive,inactive,inactive,inactive,inactive,inactive,inactive,inactive,inactive,inactive,inactive,,
ClC(Cl)(Cl)Br,inactive,inactive,inactive,inactive,inactive,inactive,,inactive,inactive,inactive,inactive,inactive,inactive,inactive,inactive,inactive,inactive,inactive,inactive,inactive
c1ccc(C2CO2)cc1 (centres undefined),inactive,inactive,inactive,inactive,inactive,inactive,,inactive,inactive,inactive,inactive,inactive,inactive,inactive,inactive,inactive,inactive,inactive,inactive,
CCOP(=S)(OCC)SCn1c(=O)oc2cc(Cl)ccc21,inactive,inactive,inactive,54.5 µM (active),29.3 µM (active) and 27.3 µM (active),inactive,inactive,inactive,inactive,inactive,inactive,inactive,inactive,inactive,inactive,inactive,inactive,,,
COc1ccc(CO)cc1,,inactive,inactive,inactive,inactive,inactive,inactive,inactive,inactive,inactive,inactive,inactive,inactive,inactive,inactive,inactive,inactive,inactive,inactive,
Brc1ccc(Br)cc1,inactive,inactive,inactive,inactive,inactive,inactive,,inactive,inactive,inactive,inactive,inactive,inactive,inactive,inactive,inactive,inactive,inactive,inactive,
O=C1Nc2ccc(Cl)cc2C(c2ccccc2)=NC1O (centres undefined),inactive,inactive,inactive,inactive,,inactive,inactive,inactive,inactive,inactive,inactive,inactive,inactive,inactive,inactive,inactive,inactive,inactive,,
O=[N+]([O-])c1ccc(Nc2ccccc2)cc1,inactive,inactive,54.5 µM (active),61.1 µM (active),7.75 µM (active) and 2.73 µM (active),inactive,inactive,inactive,inactive,inactive,inactive,inactive,inactive,inactive,inactive,inactive,inactive,,,
COc1ccc(C=O)cc1OC,inactive,inactive,inactive,inactive,,inactive,inactive,inactive,inactive,inactive,inactive,inactive,inactive,inactive,inactive,inactive,inactive,inactive,,
CC(C)(O)C#N,inactive,inactive,inactive,inactive,inactive,inactive,,inactive,inactive,inactive,inactive,inactive,inactive,inactive,inactive,inactive,inactive,inactive,,
CCNc1nc(Cl)nc(NC(C)(C)C#N)n1,inactive,inactive,inactive,inactive,inactive,inactive,,inactive,inactive,inactive,inactive,inactive,inactive,inactive,inactive,inactive,inactive,inactive,inactive,
